Experimental data: PubChem BioAssay (NCI)
About 79,000 compounds went through this panel and 15% of them were active in at least one assay; those are over-represented in the sample as a whole. The source made the active and inactive calls. Rule as the data show it: active = growth inhibition above about 70%; inactive = the rest.

How the values were obtained:
[1] = NCI Yeast Anticancer Drug Screen. Data for the rad52 strain (AID 147);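 also: 0% = growth of vehicle-treated control cultures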; conditions: S. cerevisiae rad52 mutant growth inhibition, hits give high values
Outline: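 Measured: yeast growth inhibition. System: strain with a defined DNA damage repair alteration. Reference: vehicle-treated control cultures.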

[2] = NCI Yeast Anticancer Drug Screen. Data for the wt1 strain (AID 149);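 also: 0% = growth of vehicle-treated wt1 cultures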; conditions: S. cerevisiae wt1 strain (SPY 50644) growth inhibition, hits give high values
Outline: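 Readout: yeast growth inhibition, normalised to vehicle controls, in the wt1 strain exposed to test compounds.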

[3] = NCI Yeast Anticancer Drug Screen. Data for the mgt1 strain (AID 153); conditions: S. cerevisiae mgt1 mutant growth inhibition, hits give high values
Outline: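 After exposure of the mgt1 yeast mutant to compound, growth was measured and reported as inhibition compared with vehicle controls.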

[4] = NCI Yeast Anticancer Drug Screen. Data for the rad50 strain (AID 155);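 also: 0% = growth of vehicle-only cultures of the same strain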; conditions: S. cerevisiae rad50 strain growth inhibition, hits give high values
Outline: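 Compounds were tested on a yeast strain with an engineered DNA damage repair alteration; the reported value is growth inhibition normalised to vehicle treatment.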

[5] = NCI Yeast Anticancer Drug Screen. Data for the mec2-1 strain (AID 157); conditions: S. cerevisiae mec2-1 strain, hits give high values
Outline: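 Test agents were screened against the mec2-1 yeast strain, with defined DNA repair or cell cycle alteration. Growth was scored as inhibition against vehicle-only controls.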

[6] = NCI Yeast Anticancer Drug Screen. Data for the rad14 strain (AID 159);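 also: 0% = growth of vehicle-treated control cultures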; conditions: S. cerevisiae rad14 strain growth inhibition, hits give high values
Outline: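 Compound-treated yeast with a defined DNA-repair lesion; growth inhibition normalised to vehicle-treated cultures.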

[7] = NCI Yeast Anticancer Drug Screen. Data for the sgs1 mgt1 strain (AID 161);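 also: 0% = growth of cultures given vehicle only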; conditions: S. cerevisiae sgs1 mgt1 strain, hits give high values
Outline: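 Genetically altered yeast, compound exposure, growth inhibition relative to vehicle.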

[8] = NCI Yeast Anticancer Drug Screen. Data for the CLN2oe strain (AID 163);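 also: 0% = growth of vehicle-only control cultures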; conditions: S. cerevisiae CLN2oe strain, hits give high values
Outline: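 Here, growth inhibition in a cell-cycle-altered yeast strain after compound exposure was quantified against vehicle control growth.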

[9] = NCI Yeast Anticancer Drug Screen. Data for the cln2 rad14 strain (AID 165);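 also: 0% = growth equal to vehicle treated cultures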; conditions: S. cerevisiae cln2 rad14 strain, hits give high values
Outline: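 Growth of compound-exposed yeast (cln2 rad14 genotype) measured and expressed as inhibition relative to vehicle.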

[10] = NCI Yeast Anticancer Drug Screen. Data for the bub3 strain (AID 167); conditions: S. cerevisiae bub3 mutant strain, hits give high values
Outline: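 Growth of a checkpoint-deficient yeast mutant is measured after compound exposure. Values represent inhibition relative to vehicle.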

[11] = NCI Yeast Anticancer Drug Screen. Data for the wt2 strain (AID 169);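 also: 0% = growth of vehicle-treated yeast cultures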; conditions: S. cerevisiae wt2 strain growth inhibition, hits give high values
Outline: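 Genetically defined yeast strains from a DNA-repair/cell-cycle panel were used. Compound-exposed yeast growth was measured, and the inhibition was calculated relative to vehicle treatment.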

[12] = NCI Yeast Anticancer Drug Screen. Data for the mlh1 strain (AID 171);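 also: 0% = growth of vehicle-treated control cultures of the same strain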; conditions: S. cerevisiae mlh1 strain growth inhibition, hits give high values
Outline: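 Here the genetically defined yeast mutant is grown with each compound, and the extent to which its growth falls below that of vehicle-exposed cells is reported.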

[13] = NCI Yeast Anticancer Drug Screen. Data for the sgs1 strain (AID 173);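 also: 0% = growth of vehicle-only control cultures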; conditions: S. cerevisiae sgs1 mutant, hits give high values
Outline: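 Relative growth inhibition, referenced to vehicle, was determined in a yeast strain with a defined alteration affecting DNA damage repair or cell cycle control after compound exposure.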

[14] = NCI Yeast Anticancer Drug Screen. Data for the mlh1 rad18 strain (AID 175); conditions: S. cerevisiae mlh1 rad18 strain growth inhibition, hits give high values
Outline: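 In this whole-cell yeast screen, a strain with altered DNA damage repair is challenged with compound, and its growth is measured against matched vehicle-treated controls.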

[15] = NCI Yeast Anticancer Drug Screen. Data for the rad18 strain (AID 177); conditions: S. cerevisiae rad18 mutant growth inhibition, hits give high values
Outline: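 Screen uses a yeast strain with a defined lesion in DNA damage repair; compound effect is read as loss of growth compared to untreated vehicle cultures.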

[16] = NCI Yeast Anticancer Drug Screen. Data for the rad50EPP+ strain (AID 151);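 also: 0% = growth of vehicle-treated control cultures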; conditions: S. cerevisiae rad50 mutant strain, hits give high values
Outline: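 One strain with a rad50 alteration (rad50EPP+) was compound-treated, its growth then compared to that of vehicle controls.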

[17] = at 5.0 µM (retest, dose inferred, filed as 0.5)
[18] = at 50.0 µM (retest, dose inferred, filed as 5.0)

Measured: growth inhibition

COc1ccc(/C=C2\NC(=S)N(/C=C3\C(=O)Oc4ccccc4C3=O)C2=O)cc1
inactive: [1]; at 1.2 µM -1% | [1]; at 3.7 µM -1% | [1]; at 11.0 µM 3% | [1]; at 33.0 µM 5% | [1]; at 100.0 µM 21% | [2]; at 1.2 µM 1% | [2]; at 3.7 µM 1% | [2]; at 11.0 µM 1% | [2]; at 33.0 µM 4% | [2]; at 100.0 µM 15% | [3]; at 1.2 µM -5% | [3]; at 3.7 µM -5% | [3]; at 11.0 µM -3% | [3]; at 33.0 µM -8% | [3]; at 100.0 µM 28% | [4]; at 1.2 µM -4% | [4]; at 3.7 µM 4% | [4]; [17] 3% | [4]; at 11.0 µM -17% | [4]; at 33.0 µM 5% | [4]; [18] 24% | [4]; at 100.0 µM 20% | [5]; at 1.2 µM 0% | [5]; at 3.7 µM 1% | [5]; [17] -1% | [5]; at 11.0 µM 3% | [5]; at 33.0 µM 15% | [5]; [18] 1% | [5]; at 50.0 µM 56.2% | [5]; at 100.0 µM 24% | [6]; at 1.2 µM 1% | [6]; at 3.7 µM 0% | [6]; at 11.0 µM 2% | [6]; at 33.0 µM 7% | [6]; at 100.0 µM 21% | [7]; [17] 0% | [7]; [18] 8% | [8]; at 1.2 µM -6% | [8]; at 3.7 µM -6% | [8]; at 11.0 µM -9% | [8]; at 33.0 µM 11% | [8]; at 100.0 µM 34% | [9]; [17] 41% | [9]; [18] 26% | [10]; at 1.2 µM -3% | [10]; at 3.7 µM -2% | [10]; [17] -5% | [10]; at 11.0 µM -2% | [10]; at 33.0 µM 4% | [10]; [18] 4% | [10]; at 100.0 µM 15% | [11]; at 1.2 µM -6% | [11]; at 3.7 µM -1% | [11]; at 11.0 µM -1% | [11]; at 33.0 µM 5% | [11]; at 100.0 µM 27% | [12]; at 1.2 µM -1% | [12]; at 3.7 µM 1% | [12]; at 11.0 µM 1% | [12]; at 33.0 µM 9% | [12]; at 100.0 µM 25% | [13]; at 1.2 µM 0% | [13]; at 3.7 µM 2% | [13]; at 11.0 µM 2% | [13]; at 33.0 µM 20% | [13]; at 100.0 µM 35% | [14]; [17] 4% | [14]; [18] 2% | [15]; at 1.2 µM -3% | [15]; at 3.7 µM -1% | [15]; at 11.0 µM 1% | [15]; at 33.0 µM 5% | [15]; at 100.0 µM 14%
active: [4]; at 50.0 µM 70.2% | [7]; at 50.0 µM 84.2% | [9]; at 50.0 µM 89.2% | [10]; at 50.0 µM 79.2% | [14]; at 50.0 µM 72.8%

O=[N+]([O-])c1cc(F)c(F)cc1Sc1cc(F)c(F)cc1[N+](=O)[O-]
inactive: [1]; at 1.2 µM 6% | [1]; at 3.7 µM 37% | [16]; at 1.2 µM 30% | [16]; at 3.7 µM 68% | [3]; at 1.2 µM -4% | [3]; at 3.7 µM 3% | [4]; at 1.2 µM 6% | [4]; at 3.7 µM 27% | [4]; [17] 66% | [5]; at 1.2 µM -2% | [5]; at 3.7 µM 14% | [5]; [17] -2% | [6]; at 1.2 µM 1% | [6]; at 3.7 µM 17% | [7]; [17] 64% | [8]; at 1.2 µM -2% | [8]; at 3.7 µM 1% | [9]; [17] 27% | [10]; at 1.2 µM -3% | [10]; at 3.7 µM 5% | [10]; [17] 49% | [11]; at 1.2 µM 0% | [11]; at 3.7 µM 12% | [12]; at 1.2 µM 0% | [12]; at 3.7 µM 7% | [13]; at 1.2 µM 6% | [13]; at 3.7 µM 32% | [15]; at 1.2 µM 38% | [15]; at 3.7 µM 69%
active: [1]; at 11.0 µM 92% | [1]; at 33.0 µM 98% | [1]; at 100.0 µM 97% | [16]; at 11.0 µM 96% | [16]; at 33.0 µM 98% | [16]; at 100.0 µM 98% | [3]; at 11.0 µM 80% | [3]; at 33.0 µM 99% | [3]; at 100.0 µM 96% | [4]; at 11.0 µM 91% | [4]; at 33.0 µM 98% | [4]; [18] 98% | [4]; at 50.0 µM 98.4% | [4]; at 100.0 µM 97% | [5]; at 11.0 µM 83% | [5]; at 33.0 µM 99% | [5]; [18] 98% | [5]; at 50.0 µM 98.5% | [5]; at 100.0 µM 98% | [6]; at 11.0 µM 83% | [6]; at 33.0 µM 98% | [6]; at 100.0 µM 97% | [7]; [18] 98% | [7]; at 50.0 µM 98.3% | [8]; at 11.0 µM 75% | [8]; at 33.0 µM 99% | [8]; at 100.0 µM 95% | [9]; [18] 97% | [9]; at 50.0 µM 96.8% | [10]; at 11.0 µM 76% | [10]; at 33.0 µM 98% | [10]; [18] 97% | [10]; at 50.0 µM 98.5% | [10]; at 100.0 µM 98% | [11]; at 11.0 µM 91% | [11]; at 33.0 µM 99% | [11]; at 100.0 µM 96% | [12]; at 11.0 µM 90% | [12]; at 33.0 µM 99% | [12]; at 100.0 µM 97% | [13]; at 11.0 µM 92% | [13]; at 33.0 µM 99% | [13]; at 100.0 µM 97% | [14]; [17] 82% | [14]; [18] 97% | [14]; at 50.0 µM 98.6% | [15]; at 11.0 µM 94% | [15]; at 33.0 µM 98% | [15]; at 100.0 µM 97%
